The results in this text go back to PubChem BioAssay.

Values without a mark were called inactive. For some of these results: Potency and affinity values are given separately. The source made the active and inactive calls. Unless noted, how the calls were made is not given here.

What is called inhibition is the change of the read-out against control, counted positive when it falls.

A short description of test [1]: antimalarial activity against Dd2 strain (AID 2302;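 active means growth inhibition above 50% at the single 2 µM test dose, taken to imply half-maximal potency below 2 µM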;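 further: 0% = DMSO untreated growth and 100% = chloroquine plus artemisinin killed control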). The note with it: P. falciparum Dd2 in RBCs, LDH growth readout, 72 h; at 2 µM; stronger effect = higher value.
Test [2] can be described thus: HepG2 cytotoxicity, primary screen, cytotoxicity control for P. falciparum antimalarial project, cell-based, ATP luminescence (AID 2303;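 active means inhibition above 50%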;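 further: 0% = DMSO wells and 100% = digitonin-killed cells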). The note with it: HepG2 viability, 24-48 h, at 10 µM, stronger effect = higher value.
In test [3] the target is L-lactate dehydrogenase (Plasmodium falciparum (isolate CDC / Honduras)) (UniProt Q27743). As to the kind of experiment: PfLDH activity inhibition – cell lysate, 3D7 strain, counter-screen for P. falciparum growth inhibition project (AID 2304).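 Further: 0% = vehicle and 100% = reference inhibitor.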 The note with it: P. falciparum 3D7 crude extract, LDH APAD/NBT absorbance; at 2 µM; stronger effect = higher value. For orientation: A counterscreen serves to expose hits that act by an unwanted route or on another target.

Test [4] in a line: inhibition of 3D7 malaria parasite growth – strain 3D7 (AID 2306).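 Further: 0% = DMSO wells and 100% = chloroquine plus artemisinin control wells.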 The note with it: P. falciparum 3D7 erythrocytic growth, LDH absorbance, 72 h; at 2 µM; stronger effect = higher value.
Test [5] has as its target Calcium-dependent protein kinase 1 (Plasmodium falciparum (isolate 3D7)) (UniProt P62344). As to the kind of experiment: PfCDPK1 kinase inhibitors, biochemical, TCAMS library (AID 1159585; cut-off not given, nearly all actives have IC50 up to about 0.98 µM;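 further: inhibitors leave more ATP so luminescence rises with inhibition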). The note with it: recombinant PfCDPK1, Kinase-Glo ATP depletion luminescence. On the technique in general: Kinase-Glo measures the ATP left after a reaction by luminescence.
For test [6], the target named is Plasmodium falciparum protein kinase 6 (PK6, PF3D7_1337100) (UniProt Q8IDW1). Nature of the test: PfPK6 kinase inhibitors, biochemical, TCAMS library (AID 1159586). The note with it: recombinant PfPK6, Kinase-Glo ATP depletion luminescence.
Test [7] addresses Protein kinase 7 (PK7), Plasmodium falciparum 3D7 (PF3D7_0213400) (UniProt Q7YTF7). As to the kind of experiment: inhibition of Plasmodium PK7 catalytic activity – biochemical, TCAMS antimalarial set, Kinase-Glo luminescence (AID 1159587). The note with it: recombinant PfPK7, Kinase-Glo ATP depletion luminescence.
In test [8] the target is Calcium-dependent protein kinase 4 (Plasmodium falciparum (isolate 3D7)) (UniProt Q8IBS5). Nature of the test: PfCDPK4 kinase inhibitors, biochemical, TCAMS library (AID 1159588; cut-off not given, nearly all actives have IC50 up to about 0.91 µM). The note with it: recombinant PfCDPK4, Kinase-Glo ATP depletion luminescence.
Chain of Calcium-dependent protein kinase 4 (Plasmodium falciparum (isolate 3D7)) (Q8IBS5 whole entry, looked up): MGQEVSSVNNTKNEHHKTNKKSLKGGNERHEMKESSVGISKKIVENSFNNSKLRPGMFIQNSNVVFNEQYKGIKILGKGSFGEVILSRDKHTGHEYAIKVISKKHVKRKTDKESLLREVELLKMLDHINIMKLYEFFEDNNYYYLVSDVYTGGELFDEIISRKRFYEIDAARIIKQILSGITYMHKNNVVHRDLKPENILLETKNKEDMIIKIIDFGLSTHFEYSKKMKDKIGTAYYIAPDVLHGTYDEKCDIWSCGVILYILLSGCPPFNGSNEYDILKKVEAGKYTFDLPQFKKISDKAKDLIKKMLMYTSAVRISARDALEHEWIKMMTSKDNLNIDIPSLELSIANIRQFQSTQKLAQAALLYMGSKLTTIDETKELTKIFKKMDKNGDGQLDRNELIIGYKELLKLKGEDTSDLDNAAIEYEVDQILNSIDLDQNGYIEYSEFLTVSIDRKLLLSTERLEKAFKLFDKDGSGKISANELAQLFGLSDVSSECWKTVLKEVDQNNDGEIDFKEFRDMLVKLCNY

Chain of Plasmodium falciparum protein kinase 6 (PK6, PF3D7_1337100) (Q8IDW1 1-305): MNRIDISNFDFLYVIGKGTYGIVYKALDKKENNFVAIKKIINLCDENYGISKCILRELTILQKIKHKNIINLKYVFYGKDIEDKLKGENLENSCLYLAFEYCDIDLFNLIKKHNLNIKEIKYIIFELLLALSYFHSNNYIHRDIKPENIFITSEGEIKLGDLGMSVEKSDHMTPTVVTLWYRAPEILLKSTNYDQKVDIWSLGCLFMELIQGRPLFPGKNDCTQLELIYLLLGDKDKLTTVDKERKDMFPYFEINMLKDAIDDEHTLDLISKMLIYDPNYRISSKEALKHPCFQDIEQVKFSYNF
Chain of L-lactate dehydrogenase (Plasmodium falciparum (isolate CDC / Honduras)) (Q27743 whole entry, looked up): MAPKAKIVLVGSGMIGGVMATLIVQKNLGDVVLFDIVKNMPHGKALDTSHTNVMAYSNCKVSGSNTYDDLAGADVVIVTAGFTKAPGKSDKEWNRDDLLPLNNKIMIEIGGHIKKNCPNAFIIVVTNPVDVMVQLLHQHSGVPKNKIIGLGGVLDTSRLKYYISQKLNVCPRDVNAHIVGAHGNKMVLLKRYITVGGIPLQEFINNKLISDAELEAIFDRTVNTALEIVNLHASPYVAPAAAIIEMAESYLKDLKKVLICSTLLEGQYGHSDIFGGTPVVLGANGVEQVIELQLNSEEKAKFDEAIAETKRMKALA
Chain of Calcium-dependent protein kinase 1 (Plasmodium falciparum (isolate 3D7)) (P62344 whole entry, looked up): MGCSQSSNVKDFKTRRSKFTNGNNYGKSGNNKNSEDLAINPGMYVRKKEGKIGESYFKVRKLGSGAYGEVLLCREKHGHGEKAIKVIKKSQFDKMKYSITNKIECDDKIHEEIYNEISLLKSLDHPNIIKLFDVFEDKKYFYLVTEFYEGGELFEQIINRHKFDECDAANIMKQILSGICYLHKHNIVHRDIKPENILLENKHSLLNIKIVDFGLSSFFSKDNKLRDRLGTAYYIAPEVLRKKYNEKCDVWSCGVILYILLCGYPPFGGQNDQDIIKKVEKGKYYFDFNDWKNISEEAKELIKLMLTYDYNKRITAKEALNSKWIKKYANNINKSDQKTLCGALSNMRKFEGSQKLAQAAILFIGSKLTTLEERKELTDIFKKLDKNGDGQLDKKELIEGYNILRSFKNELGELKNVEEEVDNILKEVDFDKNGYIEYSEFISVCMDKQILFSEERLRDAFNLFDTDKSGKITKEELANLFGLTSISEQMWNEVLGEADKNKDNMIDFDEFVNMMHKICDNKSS
Chain of Protein kinase 7 (PK7), Plasmodium falciparum 3D7 (PF3D7_0213400) (Q7YTF7 1-343): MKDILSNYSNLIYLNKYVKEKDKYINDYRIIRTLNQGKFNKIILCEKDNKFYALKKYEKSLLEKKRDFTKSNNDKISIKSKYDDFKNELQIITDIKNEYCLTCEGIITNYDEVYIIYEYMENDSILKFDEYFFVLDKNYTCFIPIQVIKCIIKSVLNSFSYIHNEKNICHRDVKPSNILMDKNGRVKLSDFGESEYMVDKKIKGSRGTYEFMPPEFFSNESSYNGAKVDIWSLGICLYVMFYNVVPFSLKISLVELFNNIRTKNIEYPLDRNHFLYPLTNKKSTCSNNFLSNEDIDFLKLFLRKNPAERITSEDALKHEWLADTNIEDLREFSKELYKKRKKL

For the compound `C=CCc1cccc(C)c1OCCCON1C(N)=NC(N)=NC1(C)C`, the growth inhibition in test [1] is 95% (active); in test [4], 94% (active). Further, the inhibition in test [2] is 65% (active); in test [3], -8%. The result in test [5], in test [6], in test [7] and in test [8] was inactive.
In the case of `CN(C)CCOc1ccc(N2CCN(CCCCNC(=O)c3ccc(NC(=O)c4ccc(Cl)cc4)cc3)CC2)cc1`, the growth inhibition in test [1] was 98% (active); in test [4], 99% (active). Besides, the inhibition in test [2] was 13%; in test [3] it was 0%. For the same compound, the outcome in test [5], in test [6], in test [7] and in test [8] was inactive.
With `COc1cccc(COCC(O)CN(CCc2ccccn2)C(=O)c2ccccc2F)c1` (stereo not given), the values for the growth inhibition in test [1] and in test [4] were 30% and 97% (active), respectively. Further, the values for the inhibition in test [2] and in test [3] were 61% (active) and -1%, respectively. The result in test [5], in test [6], in test [7] and in test [8] was inactive.
Turning to `COc1cccc2c(NN=Cc3cccc([N+](=O)[O-])c3)ccnc12`, the growth inhibition is 47% in test [1] and 100% (active) in test [4]. Further, the inhibition was 12% in test [2] and -7% in test [3]. For the same compound, the result in test [5], in test [6], in test [7] and in test [8] was inactive.
As for `COc1ccc(C(=O)COc2cccc(/C=C/C(=O)O)c2)cc1OC`, the growth inhibition in test [1] is 28%; in test [4], 84% (active). The inhibition in test [2] is 44%; in test [3], 3%. Also, the result in test [5], in test [6], in test [7] and in test [8] was inactive.
Turning to `COC(=O)C(NC(=O)c1ccc(-c2ccc(-c3nc4ccccc4[nH]3)s2)cc1)c1ccc(O)cc1` (stereo not given), the growth inhibition in test [1] was 49%; in test [4], 83% (active). The inhibition in test [2] is 99% (active); in test [3], 3%. Also, the outcome in test [5], in test [6], in test [7] and in test [8] was inactive.
For `CCN(CC)CCOc1ccc(C(O)(C#CC(O)(c2ccc(OCCN(CC)CC)cc2)c2ccc([N+](=O)[O-])cc2)c2ccc([N+](=O)[O-])cc2)cc1` (stereo not given), the figures for the growth inhibition in test [1] and in test [4] were 97% (active) and 98% (active), respectively. Besides, the values for the inhibition in test [2] and in test [3] were 55% (active) and 3%, respectively. In addition, the result in test [5], in test [6], in test [7] and in test [8] was inactive.
For `O=S(=O)(NCCN1CCCC1)c1ccc(-c2cccc(CNCc3ccc(F)cc3)c2)s1`, the growth inhibition in test [1] was 50% (active); in test [4] it was 99% (active). Besides, the inhibition was 48% in test [2] and 4% in test [3]. For the same compound, the outcome in test [5], in test [6], in test [7] and in test [8] was inactive.
Consider `CC(C)(C)N1CCC(N(Cc2ccc(-c3ccc(C(F)(F)F)cc3)cc2)C(=O)Cn2c(CCc3cccc(F)c3F)cc(=O)c3cccnc32)CC1`, for which the growth inhibition was 63% (active) in test [1] and 102% (active) in test [4]. Also, the inhibition was 100% (active) in test [2] and -1% in test [3]. Further, the result in test [5], in test [6], in test [7] and in test [8] was inactive.
With `CN(C(=O)Cc1ccc(Cl)cc1)C1CCN(CCCCCNC(=O)/C=C/c2ccc(Cl)c(Cl)c2)CC1`, the growth inhibition in test [1] was 16%; in test [4], 83% (active). For the same compound, the inhibition is 69% (active) in test [2] and -6% in test [3]. Besides, the outcome in test [5], in test [6], in test [7] and in test [8] was inactive.
Take `Oc1ccc(CCNc2nc(NCCCOc3ccccc3-c3cccnc3)nc(N3CCNCC3)n2)cc1`: the growth inhibition was 1% in test [1] and 92% (active) in test [4]. The inhibition was 10% in test [2] and 0% in test [3]. Also, the result in test [5], in test [6], in test [7] and in test [8] was inactive.
Take `O=C(Nc1cccc(C(F)(F)F)c1)c1cccc(S(=O)(=O)NCC2CCCN2CC2CCCCC2)c1` (stereo not given): the growth inhibition in test [1] was 2%; in test [4], 97% (active). For the same compound, the inhibition in test [2] was 6%; in test [3], 0%. Also, the outcome in test [5], in test [6], in test [7] and in test [8] was inactive.
With `CCOc1ccc2c(NN=Cc3ccccc3F)cc(C)nc2c1`, the growth inhibition in test [1] is 77% (active); in test [4] it was 101% (active). The inhibition in test [2] is -1%; in test [3], -5%. For the same compound, the outcome in test [5], in test [6], in test [7] and in test [8] was inactive.
Consider `CS(=O)(=O)c1ccc(CCNCc2ccc(-c3ccc(CN(C(=O)C4CC(=O)c5ccccc54)C4CCN(Cc5ccccc5)CC4)cc3)nc2)cc1` (stereo not given), for which the values for the growth inhibition in test [1] and in test [4] were 49% and 100% (active), respectively. For the same compound, the inhibition in test [2] and in test [3] was 9% in each case. The result in test [5], in test [6], in test [7] and in test [8] was inactive.
In the case of `Clc1ccc(C=NNc2ccnc3ccccc23)cc1`, the results for the growth inhibition in test [1] and in test [4] were 97% (active) and 100% (active), respectively. Moreover, the inhibition in test [2] is 5%; in test [3], 1%. Further, the outcome in test [5], in test [6], in test [7] and in test [8] was inactive.
Turning to `COc1ccc(-c2cnc3ccc(NCc4ccc(S(N)(=O)=O)cc4)nn23)cc1`, the figures for the growth inhibition in test [1] and in test [4] were 99% (active) and 96% (active), respectively. The figures for the inhibition in test [2] and in test [3] were 19% and -2%, respectively. In addition, the outcome in test [5], in test [6], in test [7] and in test [8] was inactive.
Regarding `O=C(O)c1ccc2c(c1)N(C(=O)CNCc1ccc(F)cc1)CC(=O)N2CCCc1ccccc1`, the growth inhibition in test [1] is -2%; in test [4] it was 95% (active). Besides, the inhibition in test [2] is 1%; in test [3], 2%. The outcome in test [5], in test [6], in test [7] and in test [8] was inactive.
`Cc1cccc2[nH]c(-c3cccc(-c4ccc(NC(=O)NCc5cccc(F)c5)cc4)c3)nc12`: the growth inhibition was 83% (active) in test [1] and 101% (active) in test [4]. Also, the inhibition is 40% in test [2] and -4% in test [3]. For the same compound, the result in test [5], in test [6], in test [7] and in test [8] was inactive.
As to `CCC1(C)N=C(N)N=C(N)N1c1ccccc1` (stereo not given), the growth inhibition in test [1] was -2%; in test [4], 98% (active). The inhibition in test [2] was 6%; in test [3], 0%. Further, the outcome in test [5], in test [6], in test [7] and in test [8] was inactive.
Consider `COc1cccc(-c2cnc(-c3ccncc3)nc2C2CCN(Cc3ccc(NC(C)=O)cc3)CC2)c1`, for which the values for the growth inhibition in test [1] and in test [4] were -3% and 89% (active), respectively. Besides, the values for the inhibition in test [2] and in test [3] were 17% and 0%, respectively. Moreover, the outcome in test [5], in test [6], in test [7] and in test [8] was inactive.
